Source: article PMC5700166
Where a chain is given by its changes, count along the chain named.

What was measured:
Test in all cases: protein-binding microarray (PBM); PBM: ~300 nM protein, 6 mM HEPES pH 7.8, 80 mM KCl, 0.5 mM EDTA, 0.5 mM EGTA, 6% glycerol, 35 ng/ul poly-dIdC, 1% milk, 1 h, room temperature; Ap Aiptasia and Nv Nematostella (sea anemones) / Co Capsaspora / Aq Amphimedon (sponge) / Dm Drosophila / Hu human; RHD is the Rel homology domain; high values mean tight binding
Conditions in all cases: dsDNA, one strand shown
GST-Ap-NF-kB RHD = target: T1, GST-Ap-NF-kB RHD (Exaiptasia pallida (Aiptasia), UniProt A0A913YAJ5 2-422)
T1 sequence: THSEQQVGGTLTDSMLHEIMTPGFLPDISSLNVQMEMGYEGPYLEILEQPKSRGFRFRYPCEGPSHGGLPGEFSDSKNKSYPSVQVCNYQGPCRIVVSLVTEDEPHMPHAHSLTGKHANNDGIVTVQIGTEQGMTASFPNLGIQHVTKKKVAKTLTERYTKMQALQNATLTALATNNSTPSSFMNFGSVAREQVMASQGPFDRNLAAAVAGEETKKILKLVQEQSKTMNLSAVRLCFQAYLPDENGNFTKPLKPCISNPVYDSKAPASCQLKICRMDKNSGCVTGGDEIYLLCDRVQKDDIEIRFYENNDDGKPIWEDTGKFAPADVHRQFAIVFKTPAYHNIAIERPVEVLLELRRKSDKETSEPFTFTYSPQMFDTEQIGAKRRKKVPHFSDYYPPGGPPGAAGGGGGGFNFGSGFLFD

[1] = target: T2, GST-Nv-NF-kB (Cys allele) (Nematostella vectensis, UniProt E5G601 2-411)
T2 sequence: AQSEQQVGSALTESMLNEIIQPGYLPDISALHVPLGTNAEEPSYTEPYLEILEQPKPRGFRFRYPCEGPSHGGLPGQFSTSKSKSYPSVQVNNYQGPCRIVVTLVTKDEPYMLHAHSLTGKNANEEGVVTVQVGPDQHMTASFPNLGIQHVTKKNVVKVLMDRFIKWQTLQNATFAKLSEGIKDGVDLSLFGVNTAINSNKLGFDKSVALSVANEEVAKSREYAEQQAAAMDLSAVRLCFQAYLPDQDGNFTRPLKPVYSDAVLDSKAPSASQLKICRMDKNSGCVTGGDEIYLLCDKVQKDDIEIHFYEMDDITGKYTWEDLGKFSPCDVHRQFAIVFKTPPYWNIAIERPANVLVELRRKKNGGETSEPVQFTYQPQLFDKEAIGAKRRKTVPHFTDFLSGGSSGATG

[2] = target: T3, GST-Nv-NF-kB (Ser allele) (Nematostella vectensis, UniProt A7UNT2 2-411)
T3 sequence: T2 sequence with Q21R, C66S, S207N, E215Q, V217A, E225K, A268E, D399E

GST-Co-NF-kB = target: T4, GST-Co-NF-kB (Capsaspora owczarzaki, UniProt F1ARL5 200-546)
T4 sequence: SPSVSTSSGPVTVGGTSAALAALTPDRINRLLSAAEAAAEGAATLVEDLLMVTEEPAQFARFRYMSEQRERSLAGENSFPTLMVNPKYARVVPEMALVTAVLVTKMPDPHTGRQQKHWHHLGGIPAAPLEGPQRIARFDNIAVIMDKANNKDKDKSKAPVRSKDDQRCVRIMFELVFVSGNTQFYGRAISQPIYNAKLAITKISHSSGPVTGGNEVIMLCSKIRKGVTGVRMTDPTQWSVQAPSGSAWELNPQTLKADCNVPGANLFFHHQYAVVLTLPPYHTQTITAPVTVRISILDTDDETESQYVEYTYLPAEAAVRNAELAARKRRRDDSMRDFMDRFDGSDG

GST-Dm-Relish = target: T5, GST-Dm-Relish (Drosophila melanogaster, UniProt Q94527 99-473)
T5 sequence: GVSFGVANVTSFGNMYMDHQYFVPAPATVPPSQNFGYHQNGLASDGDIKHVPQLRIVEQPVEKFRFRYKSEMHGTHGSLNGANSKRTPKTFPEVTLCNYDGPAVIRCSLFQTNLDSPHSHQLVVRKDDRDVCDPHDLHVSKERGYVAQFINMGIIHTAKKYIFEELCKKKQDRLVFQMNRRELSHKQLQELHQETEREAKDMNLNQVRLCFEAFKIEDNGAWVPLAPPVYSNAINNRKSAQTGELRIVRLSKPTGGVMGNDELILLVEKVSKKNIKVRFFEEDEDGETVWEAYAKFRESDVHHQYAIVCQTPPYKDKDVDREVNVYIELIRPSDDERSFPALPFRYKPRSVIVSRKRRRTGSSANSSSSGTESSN

GST-Aq-NF-kB = target: T6, GST-Aq-NF-kB (Amphimedon queenslandica, UniProt A9Y5G7 2-389)
T6 sequence: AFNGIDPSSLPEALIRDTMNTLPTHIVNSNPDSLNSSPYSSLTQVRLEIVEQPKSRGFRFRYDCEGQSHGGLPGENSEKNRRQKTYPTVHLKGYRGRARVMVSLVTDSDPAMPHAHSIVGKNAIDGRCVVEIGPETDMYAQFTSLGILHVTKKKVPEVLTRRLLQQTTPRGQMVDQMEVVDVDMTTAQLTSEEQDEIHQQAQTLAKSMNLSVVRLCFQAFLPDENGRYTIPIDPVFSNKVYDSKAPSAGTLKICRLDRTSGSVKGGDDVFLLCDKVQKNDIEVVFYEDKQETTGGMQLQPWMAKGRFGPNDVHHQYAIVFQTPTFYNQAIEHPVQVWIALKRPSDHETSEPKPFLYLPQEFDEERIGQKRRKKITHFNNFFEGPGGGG

GST-Hu-p50 = GST-Hu-p50 (Homo sapiens, UniProt P19838 7-356)
GST-Hu-p50, sequence (P19838 7-356): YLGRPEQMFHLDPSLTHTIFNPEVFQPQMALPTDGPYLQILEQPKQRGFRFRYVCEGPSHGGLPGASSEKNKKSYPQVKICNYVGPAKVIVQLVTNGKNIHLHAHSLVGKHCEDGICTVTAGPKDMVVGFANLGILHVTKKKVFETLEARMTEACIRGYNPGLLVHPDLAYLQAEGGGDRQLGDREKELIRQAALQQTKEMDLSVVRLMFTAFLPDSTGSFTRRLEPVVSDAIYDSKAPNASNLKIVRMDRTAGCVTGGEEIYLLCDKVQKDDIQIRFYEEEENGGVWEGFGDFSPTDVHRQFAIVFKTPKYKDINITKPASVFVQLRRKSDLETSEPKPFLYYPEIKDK

| Sequence | binding signal (GST-Ap-NF-kB RHD) | binding signal [1] | binding signal [2] | binding signal (GST-Co-NF-kB) | binding signal (GST-Dm-Relish) | binding signal (GST-Aq-NF-kB) | binding signal (GST-Hu-p50) |
| --- | --- | --- | --- | --- | --- | --- | --- |
| CCGATTAACATCACATTTTTCCCTGATGTTAATCGGGTCTTGATTCGCTTGACGCTGCTG | 3.43 z-score | 5.03 z-score | 7.3 z-score | 5.64 z-score | 2.56 z-score | 4.26 z-score | 3.84 z-score |
| CCGATTAACATCAGAGCTTCCCCTGATGTTAATCGGGTCTTGATTCGCTTGACGCTGCTG | 4.5 z-score | 5.06 z-score | 5.75 z-score | 4.37 z-score | 3.56 z-score | 4.57 z-score | 4.17 z-score |
| CCGATTAACATCAAGTCCCCCCCTGATGTTAATCGGGTCTTGATTCGCTTGACGCTGCTG | 6.57 z-score | 4.81 z-score | 5.16 z-score | 6.94 z-score | 5.61 z-score | 5.07 z-score | 4.23 z-score |
| CCGATTAACATCAGGGGGGAGTATGATGTTAATCGGGTCTTGATTCGCTTGACGCTGCTG | 6.07 z-score | 5.01 z-score | 5.11 z-score | 6.88 z-score | 3.7 z-score | 4.54 z-score | 6.15 z-score |
| CCGATTAACATCAGGATTACCCCTGATGTTAATCGGGTCTTGATTCGCTTGACGCTGCTG | 4.61 z-score | 4.15 z-score | 3.63 z-score | 3.97 z-score | 4.19 z-score | 5.53 z-score | 3.75 z-score |
| CCGATTAACATCACACTTTCCCCTGATGTTAATCGGGTCTTGATTCGCTTGACGCTGCTG | 6.32 z-score | 6.92 z-score | 8.7 z-score | 7.06 z-score | 2.75 z-score | 4.81 z-score | 5.3 z-score |
| CCGATTAACATCAGGGGGTTTGATGATGTTAATCGGGTCTTGATTCGCTTGACGCTGCTG | 6.11 z-score | 4.29 z-score | 6.14 z-score | 1.61 z-score | 5.81 z-score | 4.09 z-score | 6.03 z-score |
| CCGATTAACATCAGGATTACCCATGATGTTAATCGGGTCTTGATTCGCTTGACGCTGCTG | 2.92 z-score | 2.65 z-score | 2.12 z-score | 1.67 z-score | 2.52 z-score | 3.19 z-score | 1.83 z-score |
| CCGATTAACATCAAAAAGACCCCTGATGTTAATCGGGTCTTGATTCGCTTGACGCTGCTG | 4.67 z-score | 4.44 z-score | 3.31 z-score | 1.92 z-score | 6.3 z-score | 5.55 z-score | 4.67 z-score |
| CCGATTAACATCAGAAACACCCCTGATGTTAATCGGGTCTTGATTCGCTTGACGCTGCTG | 3.57 z-score | 2.68 z-score | 2.16 z-score | 3.34 z-score | 3.56 z-score | 3.93 z-score | 3.61 z-score |
| CCGATTAACATCAACTTTCCCCCTGATGTTAATCGGGTCTTGATTCGCTTGACGCTGCTG | 7.6 z-score | 7.45 z-score | 9.1 z-score | 9.36 z-score | 3.9 z-score | 6.57 z-score | 6.16 z-score |
| CCGATTAACATCAGGAAACCCCCTGATGTTAATCGGGTCTTGATTCGCTTGACGCTGCTG | 11.2 z-score | 10.1 z-score | 9.07 z-score | 3.13 z-score | 10.1 z-score | 10.5 z-score | 8.19 z-score |
| CCGATTAACATCAATTATTCCCCTGATGTTAATCGGGTCTTGATTCGCTTGACGCTGCTG | 6.67 z-score | 9.08 z-score | 9.75 z-score | 9.22 z-score | 5.24 z-score | 5.63 z-score | 6.11 z-score |
| CCGATTAACATCAAAAACCCCCTTGATGTTAATCGGGTCTTGATTCGCTTGACGCTGCTG | 10.4 z-score | 10.3 z-score | 10.9 z-score | 2.93 z-score | 10.9 z-score | 9.31 z-score | 8.33 z-score |
| CCGATTAACATCAAACTACCCCCTGATGTTAATCGGGTCTTGATTCGCTTGACGCTGCTG | 5.45 z-score | 4.01 z-score | 4.35 z-score | 5.82 z-score | 2.49 z-score | 4.3 z-score | 4.12 z-score |
| CCGATTAACATCAAGGGGAAGGGTGATGTTAATCGGGTCTTGATTCGCTTGACGCTGCTG | 4.52 z-score | 5.48 z-score | 5.81 z-score | 3.95 z-score | 2 z-score | 4.16 z-score | 4.32 z-score |
| CCGATTAACATCAAGATTCCCCTTGATGTTAATCGGGTCTTGATTCGCTTGACGCTGCTG | 7.59 z-score | 10 z-score | 10.8 z-score | 5.46 z-score | 6.62 z-score | 6.39 z-score | 7.18 z-score |
| CCGATTAACATCAAATAAACCCCTGATGTTAATCGGGTCTTGATTCGCTTGACGCTGCTG | 4.74 z-score | 5.11 z-score | 4.3 z-score | 2.32 z-score | 6.13 z-score | 5.4 z-score | 4.96 z-score |
| CCGATTAACATCAAAAAAGTCCCTGATGTTAATCGGGTCTTGATTCGCTTGACGCTGCTG | 8.8 z-score | 11.6 z-score | 11.5 z-score | 2.41 z-score | 9.77 z-score | 8.92 z-score | 7.77 z-score |
| CCGATTAACATCAACACCCCCCTTGATGTTAATCGGGTCTTGATTCGCTTGACGCTGCTG | 4.56 z-score | 3.85 z-score | 3.96 z-score | 2.8 z-score | 5.23 z-score | 5.24 z-score | 4.37 z-score |
| CCGATTAACATCAAAATCCCGGGTGATGTTAATCGGGTCTTGATTCGCTTGACGCTGCTG | 3.32 z-score | 2.32 z-score | 2.26 z-score | 1.42 z-score | 6.58 z-score | 3.23 z-score | 3.3 z-score |
| CCGATTAACATCAAAAATCCCAATGATGTTAATCGGGTCTTGATTCGCTTGACGCTGCTG | 2.79 z-score | 3.4 z-score | 2.4 z-score | 1.58 z-score | 6.98 z-score | 3.37 z-score | 3.32 z-score |
| CCGATTAACATCAAGGGGGGGCGTGATGTTAATCGGGTCTTGATTCGCTTGACGCTGCTG | 4.19 z-score | 4.66 z-score | 4.86 z-score | 3.83 z-score | 3.7 z-score | 4.52 z-score | 4.17 z-score |
| CCGATTAACATCAGGGGACGTACTGATGTTAATCGGGTCTTGATTCGCTTGACGCTGCTG | 4.18 z-score | 3.48 z-score | 3.58 z-score | 2.33 z-score | 6.95 z-score | 4.39 z-score | 3.75 z-score |
